Results: PubChem BioAssay AID504339 (National Center for Advancing Translational Sciences (NCATS), 2011)
In all, about 390,000 compounds went through this assay and about 17,000 (4.4%) were called active. Not shown: some 8% with an inconclusive outcome. This excerpt belongs to a sample that is enriched for actives. A number with no mark means an inactive call. Calls follow the shape of the dose curve; as a rule, active = well fitted inhibition curve with a large enough effect; inconclusive = small, poorly fitted or top-dose-only effect; inactive = no such curve, though single readings can be large or run the other way.

What follows are molecules tested against Lysine-specific demethylase 4A (Homo sapiens) (UniProt O75164) (assay: qHTS Assay for Inhibitors of JMJD2A-Tudor Domain). Details: AlphaScreen JMJD2A-Tudor / H3K4me3 peptide binding; series mostly up to 114 µM; activity change, negative = inhibition: at the top concentration.
% is scaled to controls: 0 for no effect and ±100 for the full control effect; potency is read from the fitted curve at half-maximal effect.
Also: nearly all actives have a fitted effect of over 50% in size.

Chain of Lysine-specific demethylase 4A (Homo sapiens) (O75164 whole entry, looked up, the tested form may be a part): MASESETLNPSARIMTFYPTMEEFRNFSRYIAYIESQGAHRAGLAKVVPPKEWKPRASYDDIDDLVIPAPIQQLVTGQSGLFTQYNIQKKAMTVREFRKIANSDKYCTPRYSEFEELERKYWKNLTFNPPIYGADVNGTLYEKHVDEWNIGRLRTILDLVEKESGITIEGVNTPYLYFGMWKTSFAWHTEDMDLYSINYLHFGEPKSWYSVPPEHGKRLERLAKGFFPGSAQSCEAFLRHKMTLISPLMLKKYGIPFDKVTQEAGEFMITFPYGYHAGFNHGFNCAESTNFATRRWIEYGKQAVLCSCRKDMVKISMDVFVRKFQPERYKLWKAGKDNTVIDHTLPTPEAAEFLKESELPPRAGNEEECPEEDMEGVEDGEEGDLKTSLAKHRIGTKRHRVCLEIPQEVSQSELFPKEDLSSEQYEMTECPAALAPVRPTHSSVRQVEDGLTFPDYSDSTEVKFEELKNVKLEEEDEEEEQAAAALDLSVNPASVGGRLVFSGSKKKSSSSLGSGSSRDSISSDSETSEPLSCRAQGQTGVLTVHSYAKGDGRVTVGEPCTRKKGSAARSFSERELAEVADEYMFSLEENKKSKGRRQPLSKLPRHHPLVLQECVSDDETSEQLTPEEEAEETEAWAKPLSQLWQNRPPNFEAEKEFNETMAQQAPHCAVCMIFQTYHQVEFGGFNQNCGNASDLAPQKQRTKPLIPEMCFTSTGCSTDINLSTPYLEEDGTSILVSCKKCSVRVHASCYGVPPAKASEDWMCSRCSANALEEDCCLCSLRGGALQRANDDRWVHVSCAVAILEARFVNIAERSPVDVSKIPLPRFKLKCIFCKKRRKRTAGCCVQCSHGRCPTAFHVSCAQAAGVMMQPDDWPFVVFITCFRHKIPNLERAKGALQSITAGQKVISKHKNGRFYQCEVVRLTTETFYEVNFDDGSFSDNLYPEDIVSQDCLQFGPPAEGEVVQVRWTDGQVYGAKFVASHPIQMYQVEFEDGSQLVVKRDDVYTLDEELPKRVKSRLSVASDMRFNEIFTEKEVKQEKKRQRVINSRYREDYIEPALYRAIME

Row | Compound | activity change, negative = inhibition [%] | Potency
1 | CN(C(=O)CSc1nnc(NC(=O)Nc2ccccc2)s1)c1ccccc1 | -10.4 | 
2 | COc1cc(COCC(O)CN2CCN(Cc3ccc4c(c3)OCO4)CC2)cc(OC)c1OC (configuration not stated) | -14.8 | 
3 | CC1Cc2cc(/C(O)=C3\C(=O)C(=O)N(CCN4CCOCC4)C3c3ccccc3F)ccc2O1 (configuration not stated) |  | 39.8 µM (active)
4 | COC(=O)c1ccccc1NC(=O)c1cnn(-c2ccc(F)cc2)c1-n1cccc1 | -11.7 | 
5 | CCOC(=O)c1ccc(-c2ccc(/C=C(\C#N)C(=O)Nc3ccc(C)cc3)o2)cc1 | -26.2 | 
6 | CCC(=O)N1CCc2cc(Br)cc(S(=O)(=O)NCc3ccc(Cl)cc3)c21 | -21.2 | 
7 | Cc1c(C)n2c(SCC(=O)N3CCCC3)nnc2[nH]c1=O | 1.7 | 
8 | CCn1cc(NC(=O)Nc2ccc(OC)c(OC)c2)c(C(N)=O)n1 | -5.88 | 
9 | CCOc1ccccc1N1CCN(C(=O)c2ccc3[nH]c(C)c(C)c3c2)CC1 |  | 56.2 µM (active)
10 | C#CCOCCOCCOCCNc1nc(N2CCN(C(=O)[C@H](CCC(=O)O)n3cc(C(N)CO)nn3)CC2)nc(N2CCN(C(=O)[C@H](Cc3ccc(O)cc3)n3cc(C(N)[C@H](C)CC)nn3)CC2)n1 (some centres not stated) |  | 28.2 µM (active)
11 | Cc1ccccc1Nc1nn2c(=O)c3ccc(C(=O)NCCc4ccc(Cl)cc4)cc3nc2s1 | -9.31 | 
12 | COc1ccc(-c2cc(C(=O)N3CCN(c4ccc(F)cc4)CC3)no2)cc1 | -20.4 | 
13 | O=C(CSc1ncc(CO)n1Cc1ccc(Cl)cc1)NCc1ccc(F)cc1 | -18.5 | 
14 | Cc1ccc(NC(=O)C2CCN(S(=O)(=O)c3cc(-c4noc(C)n4)ccc3C)CC2)c(C)c1 | -6.67 | 
15 | COc1ccc(-c2cn3c(n2)sc2cc(C(=O)Nc4ccccc4F)ccc23)cc1 | -9.21 | 
16 | COc1ccc(CNC(=O)COCc2cc(-c3cccs3)on2)cc1OC | -9.9 | 
17 | O=C(NC1(C(F)(F)F)N=C(c2ccccc2)N(C2CCCCC2)C1=O)c1ccccc1F (configuration not stated) | -15.3 | 
18 | CCCCN(CC)CCCNC(=O)Cn1ncc2c([nH]c3ccc(C)cc32)c1=O | -26.9 | 
19 | COc1ccc(Cl)cc1NC(=O)CSc1nc(-c2cccs2)cc(C(F)(F)F)n1 | -8.59 | 
20 | COc1ccc(N2CCN(Cc3ccc(Br)s3)CC2)cc1 |  | 3.55 µM (active)
21 | O=C(Nc1ccc(Br)cc1)c1ccc(Br)c(S(=O)(=O)NCc2ccccc2)c1 | -16.7 | 
22 | c1ccc(-c2nnc3n2NC(c2ccc4c(c2)OCO4)S3)cc1 (configuration not stated) |  | 22.4 µM (active)
23 | Cc1ccc(N2CCN(C(=O)CCc3c(C)nc4c(c3C)c(=O)n(C)c(=O)n4C)CC2)c(C)c1 | -13.8 | 
24 | C/C(=N\NC(=O)Cc1ccc(Cl)cc1)c1ccccn1 |  | 56.2 µM (active)
25 | O=C1OC(C(=O)Nc2cccc(Br)c2)Cc2ccccc21 (configuration not stated) | -5.15 | 
26 | O=C(COC(=O)C1CCCO1)Nc1nc(-c2ccc(F)cc2)cs1 (configuration not stated) | -6.9 | 
27 | O=C1C(=O)N(CCN2CCOCC2)C(c2cccc(Cl)c2)/C1=C(/O)c1ccc2c(c1)OCO2 (configuration not stated) | -16.7 | 
